# nsP2pro inh: CHIKV nsP2 protease inhibition, primary qHTS; FRET peptide cleavage, nsP2pro, fluorescence 1 h; Potency, µM (titrated, usually from 24.9 µM), without a hit: at the top dose activity change, negative = inhibition, usual class: inhibitors; actives 1.1% (n = 31,000); AID 1964107; note: nearly all actives have a fitted effect of over 60% in size
#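 FRET cleavage of 2.5 uM peptide 2 by 150 nM CHIKV protease domain at pH 8.0 (Tris, Tween 20). Compounds at 7 concentrations (up to 25 uM) preincubated 15 min. Fluorescence read after 1 h at room temperature.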
# CHIKV nsP2 cell: inhibits CHIKV nsP2 protease in cells; shares compounds with nsP2pro inh; cell-based CHIKV nsP2 protease reporter assay; Potency, µM (top dose mostly 51.1 µM), inactives show at the top dose activity change, negative = inhibition, usual class: inhibitors; actives 10% (n = 450); note: nearly all actives have a fitted effect of over 70% in size
# NSP2 full ctr: full-length CHIKV NSP2 protease inhibition, selectivity; shares compounds with nsP2pro inh; Full-length CHIKV NSP2 protease enzymatic counterscreen; Potency, µM (series often up to 50.7 µM), without a hit: top-dose activity change, negative = inhibition, hits mostly inhibitors; actives 39% (n = 410); AID 1964101; note: nearly all actives have a fitted effect of over 65% in size
# Furin counter: human furin inhibition, counterscreen for nsP2pro inhibitors | shares compounds with nsP2pro inh | Potency, µM (top dose mostly 50.6 µM), inactives show top-dose activity change, negative = inhibition, hits mostly inhibitors | actives 6% (n = 410) | Recombinant human furin enzymatic counterscreen, fluorogenic substrate
# Target sequence (P09958 whole entry, looked up): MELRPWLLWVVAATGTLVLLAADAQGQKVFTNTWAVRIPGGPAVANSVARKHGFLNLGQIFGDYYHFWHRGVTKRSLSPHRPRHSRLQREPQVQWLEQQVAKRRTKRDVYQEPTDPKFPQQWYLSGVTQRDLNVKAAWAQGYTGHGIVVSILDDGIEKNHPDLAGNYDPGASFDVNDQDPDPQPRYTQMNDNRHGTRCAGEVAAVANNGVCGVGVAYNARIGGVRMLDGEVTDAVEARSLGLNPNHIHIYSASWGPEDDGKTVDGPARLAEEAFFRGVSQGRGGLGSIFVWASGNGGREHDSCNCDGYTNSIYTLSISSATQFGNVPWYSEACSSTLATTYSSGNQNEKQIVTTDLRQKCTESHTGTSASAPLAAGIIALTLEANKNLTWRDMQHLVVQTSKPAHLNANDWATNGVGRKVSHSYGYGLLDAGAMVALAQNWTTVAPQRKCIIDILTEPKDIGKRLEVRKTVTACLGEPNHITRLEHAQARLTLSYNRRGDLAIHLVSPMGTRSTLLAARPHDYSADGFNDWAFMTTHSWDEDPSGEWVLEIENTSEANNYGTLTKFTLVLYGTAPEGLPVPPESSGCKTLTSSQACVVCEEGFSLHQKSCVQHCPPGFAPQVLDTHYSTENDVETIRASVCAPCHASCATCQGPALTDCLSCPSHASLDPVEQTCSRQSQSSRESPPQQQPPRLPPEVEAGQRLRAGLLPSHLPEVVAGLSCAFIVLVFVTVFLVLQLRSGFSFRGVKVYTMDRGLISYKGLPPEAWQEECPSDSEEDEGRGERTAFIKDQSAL
# nsP2 NS23 pep: nsP2pro inhibition on native NS2/3 peptide substrate. shares compounds with nsP2pro inh. actives 34% (n = 410). Potency, µM (series often up to 51 µM), inactives show at the top dose activity change, negative = inhibition, most hits filed as inhibitors. Purified CHIKV nsP2 protease, endogenous NS2/3 peptide cleavage; note: nearly all actives have a fitted effect of over 55% in size
# Papain counter: papain protease inhibition, counterscreen for nsP2pro inhibitors. shares compounds with nsP2pro inh. purified papain protease activity, enzymatic inhibition. Potency, µM (doses to about 51 µM), for inactives: top-dose activity change, negative = inhibition, hits mostly inhibitors. actives 5% (n = 410)
# nsP2pro conf qHTS: confirmation of CHIKV nsP2 protease inhibitors. AID 1964105. CHIKV nsP2 protease enzymatic activity, qHTS. shares compounds with nsP2pro inh. Potency, µM (titrated, usually from 25.5 µM), without a hit: at the top dose activity change, negative = inhibition, usual class: inhibitors. actives 43% (n = 410); note: nearly all actives have a fitted effect of over 75% in size
# HCV NS3 counter: selectivity counter-screen for CHIKV nsP2 protease inhibitors: HCV NS3/4A. shares compounds with nsP2pro inh. HCV NS3/4A protease biochemical counterscreen. Potency, µM (titrated, usually from 50.9 µM), hits mostly inhibitors. actives 20% (n = 410); note: nearly all actives have a fitted effect of over 55% in size
# * marks the source's active call; other numbers are inactive results; i = inactive; ? = inconclusive; ! = not confirmed by another sample; [ ] = another dose, or the depositor's remark. The entries come from a sample that favours hits as a whole. Calls come from the whole dose curve. % is set by controls: 0 for no effect and ±100 for the full control effect; potency is the fitted concentration of half-maximal effect.
SMILES,nsP2pro inh,others
CCS(=O)(=O)N1CCC(Oc2cccc(C(=O)NCc3ccccn3)c2)CC1,1.9%,
O=C(COc1ccccc1CNc1ccc(F)cc1)Nc1ccc(F)cc1,-1.4%,
COc1cc(N2CCC(N3CCN(C)CC3)CC2)ccc1Nc1ncc(Cl)c(-c2c[nH]c3ccccc23)n1,18.2%,
Cc1ccc(S(=O)(=O)Nc2cnccc2C(=O)Nc2nc(-c3ccc(F)cc3)cs2)cc1,i,
Cc1ccnc(NC(=S)N2CCCC(Nc3cccc(C(F)(F)F)c3)C2)c1 (stereo unspecified),-8.9%,
O=P(O)(O)OC1C(OP(=O)(O)O)C(OP(=O)(O)O)C(OP(=O)(O)O)C(OP(=O)(O)O)C1OP(=O)(O)O (stereo unspecified),-12.7%,
CC(C)OC(=O)c1ccnc2cc(C(OCCN3CCCCC3)c3ccccc3Cl)sc12 (stereo unspecified),23.5%,
CCOC(=O)C(Cc1cccc(N2CCN(C(=O)OC(C)(C)C)CC2)c1)OC (stereo unspecified),2.8%,
Cn1nnnc1Sc1ncnc2scc(-c3cccc(Br)c3)c12,4.3%,
CC[C@@H](C)Nc1cc(C(=O)NC2CC3CC[C@@H](C2)N3c2ccc(C(=O)C3CC3)cn2)c(C)cc1C(N)=O (stereo partly specified),-1.3%,
CCC[C@H](NC(=O)[C@@H]1[C@H]2CCC[C@H]2CN1C(=O)[C@@H](NC(=O)[C@@H](NC(=O)c1cnccn1)C1CCCCC1)C(C)(C)C)C(=O)C(=O)NC1CC1,3.94µM*!,CHIKV nsP2 cell=172.5%;NSP2 full ctr=11.6µM*;Furin counter=-4.4%;nsP2 NS23 pep=?;Papain counter=0.0259µM*;nsP2pro conf qHTS=3.57µM*;HCV NS3 counter=0.0517µM*
CC(=O)OC1CC(O)C2(C)C(CC(OC(C)=O)C3(C)C2CCC2(C)C(c4ccoc4)C(=O)C4OC423)C1(C)C (stereo unspecified),?,CHIKV nsP2 cell=11.7%[17.6 µM];NSP2 full ctr=-18.0%[17.3 µM];Furin counter=-9.3%[17.3 µM];nsP2 NS23 pep=-8.8%[17.2 µM];Papain counter=-12.5%[17.2 µM];nsP2pro conf qHTS=-27.9%[8.62 µM];HCV NS3 counter=i
CCc1ccc2oc(NC3=NC(c4[nH]ncc4Cl)C4=C(CCCC4=O)N3)nc2c1 (stereo unspecified),i,
Cc1cccc(-n2cnc3cc(C(=O)N4CCCC(C)C4)ccc32)c1 (stereo unspecified),4.0%,
COc1cc(OC)cc(N2CCN(C(=S)Nc3cc(C)cc(C)n3)CC2)c1,i,
Fc1cc(Nc2nc(-c3ccncc3)nc3ccccc23)ccc1-c1cn[nH]c1,i,
C/C(=N\N=C(N)N)c1cc(NC(=O)CCCCCCCCC(=O)Nc2cc(/C(C)=N/N=C(N)N)cc(/C(C)=N/N=C(N)N)c2)cc(/C(C)=N/N=C(N)N)c1,5.56µM*,CHIKV nsP2 cell=71.3%;NSP2 full ctr=13µM*;Furin counter=11.6µM*;nsP2 NS23 pep=13µM*;Papain counter=-16.9%;nsP2pro conf qHTS=6.34µM*;HCV NS3 counter=11.6µM*
Cc1ccsc1CN(C)c1ncnc2ccc(-c3ccc(CO)o3)cc12,10µM*,CHIKV nsP2 cell=25.9µM*;NSP2 full ctr=?;Furin counter=-8.7%;nsP2 NS23 pep=?;Papain counter=-8.3%;nsP2pro conf qHTS=2.8%;HCV NS3 counter=23.1µM*
CN(Cc1ccccc1)Cc1cc(C[C@@H]2C[C@H](NC(=O)C3CC3)C2(C)C)no1,-15.3%[39.2 µM],
Cc1ncc(CSSCc2cnc(C)c(O)c2CO)c(CO)c1O,-6.0%,
CN(C)c1cc(NC(=O)CNC(C)(C)C)c(O)c2c1C[C@H]1C[C@H]3[C@H](N(C)C)C(=O)C(C(N)=O)=C(O)[C@]3(O)C(=O)C1=C2O,129.5%,
CN(Cc1ncc[nH]1)c1ncnc2ccc(-c3ccc4c(c3)OCO4)cc12,-3.7%,
Cc1cccc(-c2noc([C@@H]3Cc4nc[nH]c4CN3C(=O)c3ccc(-c4ccccc4)cc3)n2)c1,i,
